Some test systems named below: SR leukemia; RPMI-8226 leukemia; OVCAR-8 ovarian; OVCAR-5 ovarian; OVCAR-4 ovarian; SK-OV-3 ovarian; IGROV1 ovarian; OVCAR-3 ovarian; HS 578T breast; NCI/ADR-RES ovarian; T-47D breast; BT-549 breast; MDA-MB-435 melanoma; SW-620 colon; MCF7 breast; HCT-116 colon; HCC-2998 colon; KM12 colon.
Experiment in all cases: NCI-60 one-dose screen, 48 h (100 = growth as untreated, 0 = no growth, -100 = all killed)
Holding throughout (settings): 10 µM unless noted

Compounds without any hit were thinned out: in the full panel of roughly 83,000, 20% have a hit.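 Treatment: one concentration, 48 hours, 96-well format. Scoring: percent growth, with anything below 10 considered active.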 Unmarked numbers belong to inactive results. The source made the active and inactive calls.

Take `Cn1ccnc1C(=O)/C=C/c1ccc(CNC(=O)c2ccc(S(F)(F)(F)(F)F)cc2)cc1`: the growth is 4.16% (active) in the assay on SR leukemia; -10.9% (active) in the assay with RPMI-8226 leukemia; 26.4% with OVCAR-8 ovarian; 22.4% in the assay on OVCAR-5 ovarian; 35.6% with OVCAR-4 ovarian; 66.8% in the assay with SK-OV-3 ovarian. The growth was 16.7% in the assay with IGROV1 ovarian; 16.8% in the assay with OVCAR-3 ovarian; 23% in the assay on HS 578T breast; 12.2% in the assay on NCI/ADR-RES ovarian; 25% in the assay with T-47D breast; 35.6% with BT-549 breast. The growth in the assay on MDA-MB-435 melanoma is 55.5%; in the assay with SW-620 colon, 9.31% (active); in the assay with MCF7 breast it was 13.3%; in the assay on HCT-116 colon, -17.1% (active); with HCC-2998 colon, 11.5%; with KM12 colon it was 13%.
For the compound `CCCCCc1ccc(S(=O)(=O)Nc2cc(-c3csc(NC(=O)CN4CCN(CCO)CC4)n3)ccc2OC)cc1`, the growth is -13.2% (active) in the assay with SR leukemia; -16.9% (active) in the assay on RPMI-8226 leukemia; 82.1% in the assay on OVCAR-8 ovarian; 86.1% in the assay on OVCAR-5 ovarian; 72.5% in the assay with OVCAR-4 ovarian; 78% in the assay on SK-OV-3 ovarian. The growth in the assay with IGROV1 ovarian was 48.9%; in the assay on OVCAR-3 ovarian, 13.3%; in the assay on HS 578T breast, 52.8%; in the assay on NCI/ADR-RES ovarian it was 88.4%; in the assay on T-47D breast it was 26.8%; in the assay on BT-549 breast it was 88.7%. For the same compound, the growth was -48.6% (active) with MDA-MB-435 melanoma; 1.64% (active) with SW-620 colon; 6.28% (active) with MCF7 breast; -13.2% (active) in the assay with HCT-116 colon; -23.4% (active) in the assay with HCC-2998 colon; 61.2% with KM12 colon.
As for `N#Cc1cccc(CN2CCc3ncn(Cc4ccc(Cl)cc4)c(=O)c3C2)c1`, the growth with SR leukemia was 36.2%; in the assay on RPMI-8226 leukemia, 22.4%; in the assay with OVCAR-8 ovarian, 24.3%; with OVCAR-5 ovarian it was 23.8%; with OVCAR-4 ovarian, 16.5%; in the assay on SK-OV-3 ovarian it was 22.8%. Further, the growth is 44.1% with IGROV1 ovarian; 21.7% with OVCAR-3 ovarian; 35.9% in the assay on HS 578T breast; 14.7% with NCI/ADR-RES ovarian; 30.7% with T-47D breast; 29.7% with BT-549 breast. Moreover, the growth in the assay with MDA-MB-435 melanoma is 18.4%; with SW-620 colon it was 33.2%; with MCF7 breast it was 15.5%; in the assay with HCT-116 colon, 19.5%; with HCC-2998 colon, 13.9%; in the assay with KM12 colon, 29.7%.
As to `COc1ccc(S(=O)(=O)NCCCNc2nccc(-c3[nH]c(-c4ccccc4)nc3-c3ccc(Cl)c(O)c3)n2)cc1`, the growth was 61.9% in the assay on SR leukemia; 49.8% in the assay on RPMI-8226 leukemia; 67% in the assay on OVCAR-8 ovarian; 104% with OVCAR-5 ovarian; 101% with OVCAR-4 ovarian; 112% in the assay with SK-OV-3 ovarian. Also, the growth in the assay on IGROV1 ovarian is 93.6%; with OVCAR-3 ovarian it was 71.8%; in the assay on HS 578T breast it was 112%; in the assay with NCI/ADR-RES ovarian, 103%; in the assay on T-47D breast, 54.4%; with BT-549 breast it was 88.3%. The growth is 36.9% in the assay with MDA-MB-435 melanoma; 107% in the assay on SW-620 colon; 73.2% with MCF7 breast; 57.8% in the assay with HCT-116 colon; 112% in the assay with HCC-2998 colon; 77.6% in the assay with KM12 colon.
For the compound `CCN(CC)c1cn(-c2ccc(S(N)(=O)=O)cc2)nn1`, the growth with SR leukemia is 97%; in the assay with RPMI-8226 leukemia, 103%; with OVCAR-8 ovarian, 102%; in the assay with OVCAR-5 ovarian, 105%; in the assay with OVCAR-4 ovarian it was 101%; in the assay with SK-OV-3 ovarian, 113%. Further, the growth with IGROV1 ovarian is 113%; in the assay on OVCAR-3 ovarian it was 110%; in the assay on HS 578T breast, 98.3%; in the assay with NCI/ADR-RES ovarian, 109%; with T-47D breast it was 108%; in the assay with BT-549 breast it was 109%. For the same compound, the growth with MDA-MB-435 melanoma is 104%; with SW-620 colon, 101%; in the assay with MCF7 breast, 97.5%; in the assay with HCT-116 colon, 116%; in the assay on HCC-2998 colon, 107%; with KM12 colon, 102%.
As for `COc1ccc(-n2c(/C=C3\C(=O)Nc4ccccc43)ccc2CO)cc1`, the growth is 105% with SR leukemia; 94.6% in the assay with RPMI-8226 leukemia; 102% in the assay on OVCAR-8 ovarian; 107% in the assay on OVCAR-5 ovarian; 92.6% with OVCAR-4 ovarian; 105% in the assay on SK-OV-3 ovarian. In addition, the growth was 98.5% in the assay with IGROV1 ovarian; 114% in the assay with OVCAR-3 ovarian; 106% in the assay on HS 578T breast; 102% with NCI/ADR-RES ovarian; 88.8% in the assay on T-47D breast; 100% in the assay on BT-549 breast. The growth in the assay with MDA-MB-435 melanoma was 94.8%; in the assay on SW-620 colon it was 98.6%; with MCF7 breast, 93.3%; in the assay on HCT-116 colon, 95.6%; in the assay with HCC-2998 colon, 113%; with KM12 colon it was 19.3%.
As to `COc1cc2c(cc1OC)C(Sc1ccc(F)cc1)c1c(nc(N)c(C#N)c1N)O2` (configuration not stated), the growth in the assay with SR leukemia was 0.989% (active); in the assay on RPMI-8226 leukemia, -28% (active); in the assay with OVCAR-8 ovarian it was -15% (active); in the assay with OVCAR-5 ovarian, -88.2% (active); in the assay on OVCAR-4 ovarian it was -66.1% (active); with SK-OV-3 ovarian, -21.6% (active). Also, the growth in the assay on IGROV1 ovarian was -85.7% (active); in the assay with OVCAR-3 ovarian, -58.9% (active); in the assay on HS 578T breast, -4.38% (active); with NCI/ADR-RES ovarian, -46.4% (active); in the assay on T-47D breast, -28.1% (active); with BT-549 breast, 77.6%. Further, the growth was -52.9% (active) with MDA-MB-435 melanoma; -16.7% (active) in the assay on SW-620 colon; -88.3% (active) in the assay on MCF7 breast; -74.2% (active) in the assay on HCT-116 colon; -86.1% (active) with HCC-2998 colon; -62.9% (active) in the assay with KM12 colon.
As for `NC(N)=Nc1ccc(Nc2cccc(Nc3ccc(Cl)c(C(F)(F)F)c3)c2)cn1`, the growth is -31.7% (active) in the assay with SR leukemia; 13% with RPMI-8226 leukemia; 44.7% with OVCAR-8 ovarian; 73.8% in the assay on OVCAR-5 ovarian; 45.4% in the assay on OVCAR-4 ovarian; 77.6% in the assay with SK-OV-3 ovarian. Further, the growth was 33.4% in the assay on IGROV1 ovarian; -30.7% (active) in the assay on OVCAR-3 ovarian; 28.4% in the assay with HS 578T breast; 87.5% in the assay on NCI/ADR-RES ovarian; 23.8% in the assay on T-47D breast; 67.8% in the assay with BT-549 breast. For the same compound, the growth in the assay with MDA-MB-435 melanoma was 30.4%; with SW-620 colon it was 5.81% (active); in the assay on MCF7 breast it was 2.25% (active); with HCT-116 colon, 16.1%; in the assay with HCC-2998 colon, 9.32% (active); in the assay with KM12 colon, -38.3% (active).
As to `O=C(CN1CCN(c2cc(=O)n(-c3ccccc3)c3ccccc23)CC1)Nc1nc(-c2ccc(Cl)cc2)cs1`, the growth in the assay with SR leukemia is 56.8%; in the assay with RPMI-8226 leukemia, 36.7%; in the assay with OVCAR-8 ovarian it was 59.4%; in the assay on OVCAR-5 ovarian it was 93.1%; in the assay on OVCAR-4 ovarian it was 19.7%; in the assay on SK-OV-3 ovarian, 71.4%. The growth in the assay on IGROV1 ovarian is 65.5%; with OVCAR-3 ovarian it was 67.1%; in the assay with HS 578T breast, 92.8%; with NCI/ADR-RES ovarian it was 54.9%; with T-47D breast, 24.3%; in the assay on BT-549 breast, 46.5%. Moreover, the growth is 49.8% in the assay with MDA-MB-435 melanoma; 74.3% with SW-620 colon; 20.1% in the assay on MCF7 breast; 35.8% in the assay with HCT-116 colon; 92.4% in the assay with HCC-2998 colon; 64.7% in the assay with KM12 colon.

(Values after PubChem BioAssay (NCI).)
